The nature of assay [1]: Quantitative High-Throughput drug screen in 47 multiple myeloma cell lines against the NCATS MIPE library collection: KMS28PE_JCRB cell viability assay (AID 1918983). Note: nearly all actives have a fitted effect of over 35% in size. In a few lines: (§1)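 Readout: median RLU from CellTiter-Glo after 5 min at room temperature. Preceding step was 48 h drug treatment of 500 cells/well at 37 °C, 5% CO2, with DMSO-only and media-only control wells.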

Assay [2] can be described thus: Quantitative High-Throughput drug screen in 47 multiple myeloma cell lines against the NCATS MIPE library collection: OCIMY7_PLB cell viability assay (AID 1918987). Note: nearly all actives have a fitted effect of over 65% in size. Summed up: as §1
Assay [3] in a line: Quantitative High-Throughput drug screen in 47 multiple myeloma cell lines against the NCATS MIPE library collection: OPM1_PLB cell viability assay (AID 1918989). Note: nearly all actives have a fitted effect of over 40% in size. Summed up:
as §1

Assay [4] in a line: Quantitative High-Throughput drug screen in 47 multiple myeloma cell lines against the NCATS MIPE library collection: XG6_PLB cell viability assay (AID 1919865). Note: nearly all actives have a fitted effect of over 40% in size. Summed up: as §1
Assay [5] is described as follows: Quantitative High-Throughput drug screen in 47 multiple myeloma cell lines against the NCATS MIPE library collection: PE2_PLB cell viability assay (AID 1919869). Note: nearly all actives have a fitted effect of over 35% in size. Summed up: as §1
Assay [6] in a line: Quantitative High-Throughput drug screen in 47 multiple myeloma cell lines against the NCATS MIPE library collection: PCM6_Riken cell viability assay (AID 1919870). Note: nearly all actives have a fitted effect of over 30% in size. Summed up: as §1
Assay [7] is described as follows: Quantitative High-Throughput drug screen in 47 multiple myeloma cell lines against the NCATS MIPE library collection: RPMI8226_ATCC cell viability assay (AID 1919871). Note: nearly all actives have a fitted effect of over 30% in size. In a few lines:
as §1

A short description of assay [8]: Quantitative High-Throughput drug screen in 47 multiple myeloma cell lines against the NCATS MIPE library collection: OPM2_DSMZ cell viability assay (AID 1919872). Note: nearly all actives have a fitted effect of over 30% in size. Summed up: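 qHTS of the MIPE 4.0 collection: 500 myeloma cells/well, 48 h drug exposure at 37C in 5% CO2, then CellTiter-Glo for 5 min at room temperature before luminescence reading.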
A short description of assay [9]: Quantitative High-Throughput drug screen in 47 multiple myeloma cell lines against the NCATS MIPE library collection: KMS11_JCRBsus cell viability assay (AID 1919873). Note: nearly all actives have a fitted effect of over 50% in size. Summed up:
as §1

Assay [10] is described as follows: Quantitative High-Throughput drug screen in 47 multiple myeloma cell lines against the NCATS MIPE library collection: KMS28BM_JCRB cell viability assay (AID 1919874). Note: nearly all actives have a fitted effect of over 35% in size. In a few lines: as §1
Assay [11] in a line: Quantitative High-Throughput drug screen in 47 multiple myeloma cell lines against the NCATS MIPE library collection: L363_DSMZ cell viability assay (AID 1918984). Note: nearly all actives have a fitted effect of over 40% in size. Summed up:
as §1

A short description of assay [12]: Quantitative High-Throughput drug screen in 47 multiple myeloma cell lines against the NCATS MIPE library collection: OCIMY5_PLB cell viability assay (AID 1918988). Note: nearly all actives have a fitted effect of over 65% in size. Summed up:
as §1

The nature of assay [13]: Quantitative High-Throughput drug screen in 47 multiple myeloma cell lines against the NCATS MIPE library collection: U266_ATCC cell viability assay (AID 1919864). Note: nearly all actives have a fitted effect of over 35% in size. Summed up:
as §1

Assay [14] in a line: Quantitative High-Throughput drug screen in 47 multiple myeloma cell lines against the NCATS MIPE library collection: XG1_PLB cell viability assay (AID 1919866). Note: nearly all actives have a fitted effect of over 35% in size. Summed up:
as §1

A short description of assay [15]: Quantitative High-Throughput drug screen in 47 multiple myeloma cell lines against the NCATS MIPE library collection: VP6_DJ cell viability assay (AID 1919867). Note: nearly all actives have a fitted effect of over 40% in size. Summed up: as §1
Assay [16] can be described thus: Quantitative High-Throughput drug screen in 47 multiple myeloma cell lines against the NCATS MIPE library collection: UTMC2_PLB cell viability assay (AID 1919868). Note: nearly all actives have a fitted effect of over 55% in size. Summed up: as §1
Assay [17] is described as follows: Quantitative High-Throughput drug screen in 47 multiple myeloma cell lines against the NCATS MIPE library collection: KMS34_JCRB cell viability assay (AID 1918985). Note: nearly all actives have a fitted effect of over 40% in size. In a few lines:
as §1

The nature of assay [18]: Quantitative High-Throughput drug screen in 47 multiple myeloma cell lines against the NCATS MIPE library collection: SKMM1_PLB cell viability assay (AID 1919863). For viability: series mostly up to about 46 µM. Note: nearly all actives have a fitted effect of over 35% in size. The note with it: SKMM1 myeloma viability, CellTiter-Glo ATP, 48 h; viability: active compounds read low. In a few lines:
as §1
On the technique in general: ATP-based viability assays read luminescence as a measure of living cells.

Results filed as inconclusive are left out. A number with no mark means an inactive call. Active and inactive are the calls of the source. Calls come from the whole dose curve; as a rule, active = well fitted cell-killing curve with a large enough effect; inconclusive = small, poorly fitted or top-dose-only effect, or effect the other way; inactive = no such curve, though single readings can be large or run the other way.
Potency is the fitted concentration of half-maximal effect.

In the case of `CC1=NN(c2ccccc2)C(=O)C1`, the Potency entry in assay [1], in assay [2], in assay [3], in assay [5], in assay [6] and in assay [7] was “inactive” throughout. Also, the Potency entry in [8], in [9] and in assay [10] was “inactive” each time. The Potency in assay [4] was 7.43 µM (active).

`CCCCOc1ccc(CC(=O)NO)cc1`: the Potency in assay [1] is 20.9 µM (active); in assay [11] it was 18.7 µM (active); in assay [2] it was 16.6 µM (active); in assay [12], 9.35 µM (active); in [3] it was 14.8 µM (active); in assay [13], 8.33 µM (active). Also, the Potency result in assay [14], in assay [6] and in assay [10] was “inactive” each time.

Consider `CS(=O)(=O)c1ccc([C@@H](O)[C@@H](CO)NC(=O)C(Cl)Cl)cc1`, for which the Potency entry in [1], in [13] and in assay [8] was “inactive” throughout. The Potency in [4] is 18.7 µM (active); in assay [14], 18.7 µM (active); in assay [15], 16.6 µM (active); in [16], 13.2 µM (active); in assay [7], 2.35 µM (active); in assay [9], 11.8 µM (active).

With `OCc1ccc(-c2nn(Cc3ccccc3)c3ccccc23)o1`, the Potency entry in assay [1], in assay [11], in assay [17], in assay [14], in assay [5] and in assay [6] was “inactive” throughout. Moreover, the Potency entry in assay [8], in [9] and in [10] was “inactive” each time. Further, the Potency in assay [12] was 16.6 µM (active); in assay [3] it was 18.7 µM (active); in [18] it was 5.9 µM (active); in assay [7] it was 4.18 µM (active).

Usually viability stands for a read-out of living cells in per cent, often relative to untreated cells. For `Cc1cccc(N(C)C(=S)Oc2ccc3ccccc3c2)c1`, the Potency entry in assay [1], in assay [17], in assay [3], in [4], in assay [16] and in assay [5] was “inactive” each time. Moreover, the Potency entry in [8] and in assay [10] was “inactive” throughout. Also, the viability in assay [18] is 112%.

Take `Clc1ccccc1CN1CCc2sccc2C1`: the Potency result in assay [7] is “inactive”.

In the case of `COC(=O)Nc1nc2ccc(S(=O)c3ccccc3)cc2[nH]1` (stereo unspecified), the Potency was 23.5 µM (active) in [17]; 7.43 µM (active) in assay [2]; 16.6 µM (active) in assay [12]; 9.35 µM (active) in [4]; 8.33 µM (active) in assay [14]; 13.2 µM (active) in assay [15]. Besides, in assay [9], the Potency was 8.33 µM (active).

With `COc1cnc(NS(=O)(=O)c2ccc(N)cc2)nc1`, the Potency entry in assay [1], in [17], in assay [12], in assay [5], in assay [7] and in [8] was “inactive” each time. The viability in [18] is 141%. In addition, the Potency in assay [15] was 20.9 µM (active).

For the compound `O[C@@H](CNC[C@H](O)[C@H]1CCc2cc(F)ccc2O1)[C@@H]1CCc2cc(F)ccc2O1`, the Potency in assay [11] was 16.6 µM (active); in assay [12], 20.9 µM (active); in assay [3], 26.4 µM (active); in [18], 18.7 µM (active); in assay [4], 13.2 µM (active); in assay [14] it was 20.9 µM (active). The Potency in assay [15] was 14.8 µM (active); in [16], 20.9 µM (active); in assay [5], 26.4 µM (active); in assay [6] it was 16.6 µM (active); in assay [7] it was 20.9 µM (active); in [8] it was 18.7 µM (active). For the same compound, the Potency in assay [9] is 7.43 µM (active); in assay [10], 18.7 µM (active).

Take `CCC(C)(C)c1ccc(CC(C)CN2C[C@@H](C)O[C@@H](C)C2)cc1` (stereo partly specified): the Potency in assay [15] is 16.6 µM (active). In addition, the Potency result in assay [16] and in assay [8] was “inactive” throughout.

Take `COc1cc2c(Nc3ccc(Br)cc3F)ncnc2cc1OCC1CCN(C)CC1`: the Potency in assay [1] is 16.6 µM (active); in assay [12], 18.7 µM (active); in [3], 6.62 µM (active); in [4], 7.43 µM (active); in [14] it was 7.43 µM (active); in assay [7], 23.5 µM (active).

`CNNCc1ccc(C(=O)NC(C)C)cc1`: the Potency in assay [1] was 13.2 µM (active); in assay [12], 16.6 µM (active); in [18], 9.35 µM (active); in assay [8], 8.33 µM (active). The Potency entry in [3], in assay [4], in assay [14], in assay [15], in [5] and in assay [10] was “inactive” each time.

`COc1cccc(N(C)C(=S)Oc2ccc3c(c2)CCCC3)n1`: the Potency result in assay [1], in [17], in assay [3], in assay [13], in assay [16] and in assay [5] was “inactive” throughout. Moreover, the Potency result in assay [8] is “inactive”. The viability in [18] is 139%. The Potency in assay [7] was 18.7 µM (active); in [9] it was 29.6 µM (active).

As for `CN(Cc1cc(Br)cc(Br)c1N)C1CCCCC1`, the Potency result in [1], in assay [11], in assay [3], in assay [4], in assay [16] and in [8] was “inactive” each time. Also, the Potency result in assay [9] is “inactive”.

(Values after PubChem BioAssay (NCATS).)
